Tests used:
Test in all cases: PBM binding z-score (relative to random genomic background probes); higher = stronger binding; sequences stand for … in GC…GCGATTGACAGCGTAGAATGAAGG
[1] = tested on: RARb homodimer (NR concentration 270 nM)
Outline: (§1)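 Regression normalization was applied to scanned fluorescence from custom Agilent 4×180K protein-binding microarrays. Before scanning, arrays were incubated 1 h with ligand-free nuclear receptor dimers, and binding was detected with antibodies against each partner (one per run). Binding z-scores use the random background probes as reference.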

[2] = tested on: RARg:RXRa (NR concentration 270 nM, RXRa partner concentration 90 nM)
Outline: as §1

[3] = tested on: RARg homodimer (NR concentration 270 nM)
Outline: as §1

[4] = tested on: RXRa DBDmut IVT, anti-RXR (DBD mutation: RXRa K156A/R161A, NR concentration 90 nM)
Outline: as §1

[5] = tested on: RXRa homodimer (NR concentration 180 nM)
Outline: as §1

[6] = tested on: THRa:RXRa (NR concentration 90 nM, RXRa partner concentration 90 nM)
Outline: as §1

[7] = tested on: THRa homodimer (NR concentration 90 nM)
Outline: as §1

[8] = tested on: VDR:RXRa (NR concentration 270 nM, RXRa partner concentration 90 nM)
Outline: as §1

[9] = tested on: VDR homodimer (NR concentration 270 nM)
Outline: as §1

Sequence | PBM binding z-score [1] | PBM binding z-score [2] | PBM binding z-score [3] | PBM binding z-score [4] | PBM binding z-score [5] | PBM binding z-score [6] | PBM binding z-score [7] | PBM binding z-score [8] | PBM binding z-score [9]
GCGTCTGGGGCATCAGCAGGTTACCATAACTTAA | 0.953 | 0.859 | 0.544 | 0.254 | 0.243 | 1.06 | -0.103 | -0.165 | -0.379
ACAATTAGTTGAGACGAGGGCAACCGATAGGTTG | 1.5 | 0.974 | 0.94 | 0.611 | 0.718 | 2.74 | 0.375 | 0.691 | 1.07
CCTACTGGGCCAAGGTAATTGATCAGTCAAAGCA | 0.0571 | -0.354 | -0.0827 | -0.902 | -0.382 | 0.383 | -0.112 | -0.552 | -0.51
ATCTTTAGGTAAGACTCAGTTCAGTGAAGAACGC | 0.715 | 0.526 | 0.533 | 0.843 | 0.131 | 1.28 | 0.881 | 0.748 | 1.44
TGAATGAGGTTATAAGATCCGGGAACGTTGCAAA | 0.199 | 1.19 | 0.881 | 0.792 | 1.78 | 1.7 | 0.151 | 0.946 | 0.411
AGAATGAGGTTATACGTAGATGAGGGAAGAAAGT | 0.964 | 1.74 | 1.17 | 1.8 | 2.24 | 2.26 | 0.843 | 1.53 | 0.924
TAGCCTAGGTCATGCGCGCCAGTATAGTGTCGGC | 3.06 | 4.02 | 4.19 | 0.635 | 3.16 | 3.17 | 1.27 | 2.05 | 0.448
CCCGCTAGGTCAATGGTCAGCTAAAGCAGCTCGC | 3.03 | 3.62 | 4.76 | 1.28 | 2.37 | 2.27 | 0.886 | 1.02 | -0.00101
CCAGACAGGCGAGAAGGTAACTCAGCCTCGATTA | -0.738 | -0.546 | -0.427 | -0.382 | -0.473 | -0.499 | -0.402 | -0.665 | -0.366
CAAACTAGGTCACAAAGGTCAAAGTCCGTGCGTA | 5.75 | 7.55 | 8.33 | 3.46 | 8.41 | 4.52 | 2.58 | 7.28 | 6.7
TGACCAAGGTGAAGGTCGTTGATCCCTCTGTAGA | 1.87 | 1.64 | 1.25 | -0.322 | 1.84 | 2.37 | 0.58 | 1.43 | 0.744
GGATATAGGTAATACAAGGTGAAAGTCCGATTGT | 1.38 | 0.879 | 0.935 | 0.283 | 0.977 | 4.46 | 1.64 | 0.64 | 0.913
CGTCCAAGGTCAATGCTAGGTCAGTGATAGCATT | 5.15 | 7.48 | 6.91 | 3.87 | 5.32 | 4.38 | 3.02 | 4.92 | 3.54
CCTACTGCGCCATTCAGAGGTCATTGATCATATG | 3.92 | 3.36 | 2.53 | 1.73 | 3.92 | 3.37 | 2.07 | 3.85 | 3.47
TCTAGTTGGTCAAAGGTAACACACTCGAAATGCG | 1.51 | 1.97 | 1.45 | 1.33 | 2.42 | 1.46 | 0.935 | 1.7 | 0.995
CCTTCTGGGCCAAAGGTCATTGATTCCAATGCTC | 4.44 | 5.8 | 4.73 | 1.41 | 6.15 | 3.44 | 0.658 | 4.59 | 2.23
AGAATGCGGTTAAGATCAGGGAAACAGAATACAT | -0.126 | 0.0483 | 0.299 | -0.536 | -0.0604 | 0.164 | -0.363 | -0.269 | -0.162
AGAATGAGGTTATTAAGATCAGGGAATTGCGGTC | 1.05 | 1.17 | 0.93 | 1.91 | 1.89 | 2.18 | 0.599 | 2.62 | 0.931
TCTTGTAGATCCACAGGAGGTTAAGAAAGATCGA | 0.545 | 0.509 | 0.319 | 0.48 | 0.994 | 0.962 | 0.0268 | 0.74 | -0.139
TCTTGTAGATCAAGCAGGTTGAGAAAGCCTGAGT | -0.543 | -0.355 | -0.321 | 0.479 | -0.0549 | 0.0431 | -0.698 | 0.285 | -0.0523
GCATATAGGTAATACAAGGCGAAAGTCCGATTGT | -0.287 | 0.107 | 0.326 | 0.52 | 0.182 | 2.28 | -0.176 | -0.126 | -0.0927
CGAACTAGGTCAAGGACTGTGAATCTCCGCACGC | 2.85 | 3.76 | 4.41 | 1.33 | 2.35 | 2.52 | 1.03 | 1.17 | 0.0818
ATCTCGAGGTAACCAAGTTCAGTGAATGCCGAAC | 1.62 | 0.86 | 1.02 | 0.865 | 0.825 | 2.41 | 0.867 | 5.47 | 3.01
TTACCAAGGTGAGCTGAGGACGTTGATCCAACTC | 0.308 | 0.112 | 0.436 | -0.741 | -0.041 | 4.53 | 1.6 | 0.98 | -0.0863
ATATGTAGGTTAGCTGGGGTTATTCAGACTAGGC | 1.42 | 1.54 | 0.961 | 0.972 | 2.43 | 4.32 | 1.11 | 3.2 | 1.65
TCTAGTTGGTCAAAGGTCACCCACTCGAAATGCG | 5.15 | 7.19 | 6.47 | 1.86 | 8.17 | 3.7 | 1.8 | 5.09 | 2.58

Sequence | PBM binding z-score [1] | PBM binding z-score [2] | PBM binding z-score [3] | PBM binding z-score [4] | PBM binding z-score [5] | PBM binding z-score [6] | PBM binding z-score [7] | PBM binding z-score [8] | PBM binding z-score [9]
TTACCAAGGTGAGCTGAAGTCGTTGATCCAACTC | -0.14 | 0.0635 | -0.108 | -0.671 | 0.0519 | 0.821 | -0.297 | -0.383 | -0.905
CCAGACAGGTGAGAATGTAACTCAGCCTCGATTA | -0.0133 | 0.273 | 0.342 | 0.0123 | 0.179 | -0.103 | -0.12 | -0.0872 | -0.0924
AGAATGAGGTTAACATCAGGGAAACAGAATACAT | 0.933 | 2.72 | 2.01 | 1.29 | 3.24 | 2.91 | 0.858 |  | 0.64
CCTAGTTGGTCAGGAGGTCACACACCGGATATGA | 4.56 | 5.11 | 4.78 | 0.706 | 4.83 | 3.61 | 2.6 | 4.06 | 2.82
CCGACTGGGCCAAAGGTTACCATACTCAGTACGA | 2.31 | 2.84 | 1.45 | 0.18 | 3.2 | 1.56 | 0.0942 | 1.21 | -0.0479
CAAACTAGGTCACAGGTCAAAGTCGAGCCAACCA | 4.27 | 5.97 | 5.55 | 2.31 | 6.18 | 3.97 | 2.07 | 4.33 | 2.12
TCTTGTAGATCAGCAGGTTAACAAAGCTGGCCAA | 0.38 | 0.348 | -0.352 | 0.44 | 0.609 | 0.517 | -0.468 | 0.696 | -0.328
AGAATGAGGTTAAGATCAGGGATACAGAATACAT | 1.26 | 2.17 | 1.83 | 1.17 | 2.45 | 2.78 | 1.25 |  | 0.506
ATCTCTAGGTAAGACTCAGTTCAATGAAGAACGC | 0.915 | 0.919 | 0.623 | 0.822 | 0.539 | 1.29 | 0.873 | 1.07 | 2.32
CAGCCTAGGTCAGGGCCAGAATAGGAGGAACGTT | 2.24 | 2.81 | 3.54 | -0.145 | 1.6 | 1.84 | 0.0772 | 0.0945 | -0.324
TCTTGTAGATCAGCAGTTTAAGAAAGCTGGCCAA | -0.447 | -0.29 | -0.416 | 0.659 | -0.0867 | -0.138 | -0.319 | -0.0839 | 0.0603
ATATTTAGGTTATCGGGTCATTCAGTTTGCGCAT | 3.44 | 3.54 | 2.82 | 1.92 | 3.57 | 3.62 | 3.93 | 5.35 | 4.95
CGAACTAGGTCATCCAGGCCAGTGAATACATTGA | 3.18 | 4 | 4.59 | 2.18 | 2.85 | 3.23 | 1.19 | 3.97 | 1.33
GCATATAGGTAATACAAGGTGAAACTCCGATTGT | 0.806 | 0.886 | 0.775 | 0.602 | 1.06 | 4.51 | 1.21 |  | 0.121
TCTCTTAGTTGATTAGGGCAACCGAAACAGCGGA | 0.99 | 0.874 | 0.649 | 1.47 | 0.82 | 0.934 | 0.61 | 0.558 | 0.608
GCTCGTAGATCAAGGTTAAGAAAGACTAAGCTAA | -0.0448 | 0.0431 | -0.0396 | -0.285 | 0.709 | 0.978 | -0.631 | -0.0501 | -0.34
CCTACTGGGCCAGAAAGGTCATTGATGCCGATAA | 4.36 | 4.7 | 4.43 | 0.0732 | 5.18 | 2.88 | 0.378 | 4.91 | 2.56
CCTTACGAGTCACTCCAGGTTATAGCATCGGAGT | 0.938 | 0.686 | 0.863 | 0.584 | 0.475 | 3.69 | 1.07 | 1.24 | 0.838
CCGACTGGGGCATAACGTTACCATAAGCCAGCCC | -0.131 | -0.0174 | 0.122 | -0.083 | -0.0796 | -0.497 | -0.431 | -0.52 | -0.0002
CCGATTAGTTGACCATAAGGGCAACCGAAGCTCG | 2.01 | 0.824 | 0.774 | 0.777 | 0.56 | 1.7 | 0.965 | 0.252 | 0.334
CCTACTGGGCCAAAAAGGTTATTGATGCCGATAA | 1.36 | 0.788 | 0.644 | -0.387 | 1.03 | 0.617 | -0.462 | 1.6 | 0.00157
CGTCCAAGGTCATAGGTCAGTGAAGAGATGACGG | 4.84 | 6.97 | 6.86 | 3.61 | 8.18 | 4.31 | 2.65 | 5.32 | 3.51
ATCTCTAGGTAAGACTCAGTTCAGAGAAGAACGC | 0.397 | 0.254 | 0.549 | 0.3 | -0.0317 | 0.761 | 0.645 | 0.685 | 1.12
CAAACTAGGTCACCGGTAGGTCAAAGTCCGCATG | 4.94 | 7.11 | 6.27 | 1.7 | 4.82 | 4.3 | 2.8 | 4.75 | 2.2
CCGAGTAGGCTATGGGGCATTCAGGCAACGGTGA | -0.154 | -0.57 | -0.466 | -0.62 | -0.38 | -0.343 | -0.619 | -0.947 | -0.709
GCGACTGGGGCATCATCAGGTTACCATAACTTAA | 1.15 | 0.589 | 0.679 | 0.291 | 0.302 | 2.31 | 1.31 | 0.00777 | 0.0657

— the supplement of paper PMC6555819
